Laboratory results from PubChem BioAssay (NCI).
The panel holds about 83,000 compounds, 20% with a hit somewhere; the sample as a whole holds those more often.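 Percent growth is the endpoint: 0 to 100 indicates growth inhibition (40 means 60% inhibition), 0 means no net growth, and negative values indicate cell death.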 A number with no mark means an inactive call. The source made the active and inactive calls. Rule for the calls: active = growth percent below 10; inactive = the rest.

Assays:
Assay in all cases: NCI-60 one-dose screen, 48 h (100 = growth as untreated, 0 = no growth, -100 = all killed)
Details in all cases: 10 µM unless noted
SR leukemia = tested on: SR leukemia
RPMI-8226 leukemia = tested on: RPMI-8226 leukemia
OVCAR-8 ovarian = tested on: OVCAR-8 ovarian
OVCAR-5 ovarian = tested on: OVCAR-5 ovarian
OVCAR-4 ovarian = tested on: OVCAR-4 ovarian
SK-OV-3 ovarian = tested on: SK-OV-3 ovarian
IGROV1 ovarian = tested on: IGROV1 ovarian
OVCAR-3 ovarian = tested on: OVCAR-3 ovarian
HS 578T breast = tested on: HS 578T breast
NCI/ADR-RES ovarian = tested on: NCI/ADR-RES ovarian

Compound | growth (SR leukemia) | growth (RPMI-8226 leukemia) | growth (OVCAR-8 ovarian) | growth (OVCAR-5 ovarian) | growth (OVCAR-4 ovarian) | growth (SK-OV-3 ovarian) | growth (IGROV1 ovarian) | growth (OVCAR-3 ovarian) | growth (HS 578T breast) | growth (NCI/ADR-RES ovarian)
O=C(CSc1nnc(-c2ccccc2)o1)Nc1ccc(C(=O)/C=C/c2ccccc2)cc1 | 28.8% | 2.35% (active) | 60.1% | 102% | 30.9% | 108% | 38% | 41.8% | 88.5% | 53.6%
Cc1c(Cl)ccc2c(C(=O)Cl)cc(-c3ccccc3)nc12 | 91.8% | 92.2% | 99.7% | 97.1% | 88.5% | 99.4% | 107% | 104% | 98.9% | 101%
COc1cc2ncnc(Oc3ccc(NC(=O)Nc4ccc(C5(C#N)CCCC5)cc4)c4ccccc34)c2cc1OC | 70.3% | 58.8% | 0.585% (active) | 81% | -1.26% (active) | 40.7% | 40% | 52% | 29.6% | 72.2%
COc1ccccc1NC(=O)COc1ccc(/C=C2/Oc3cc4occc4c(OC)c3C2=O)cc1OC | 93.5% | 66.7% | 85.4% | 111% | 112% | 110% | 122% | 105% | 112% | 90.8%
CC(=O)CC/C=C(\C)[C@H](O)[C@H](C)C(=O)O[C@H]1C[C@H](C)C=C2C=C[C@@]3(C)O[C@@H](O)CC(=O)[C@]3(C)[C@H]21 | 0.335% (active) | -18.5% (active) | -14.7% (active) | -10% (active) | -21.9% (active) | -25.5% (active) | -17.7% (active) | -46.4% (active) | -10.1% (active) | 0.0427% (active)
CC(=O)c1cc2c(N)c(C(=O)Nc3cccc(Cl)c3)sc2nc1C | 66.1% | 76.7% | 83.5% | 113% | 84.3% | 51.3% | 92.3% | 92.8% | 83.2% | 79.5%
c1nc(SC2=NCCN2)c2[nH]cnc2n1 | 22% | 29.2% | 41% | 48.5% | 61.7% | 8.1% (active) | 64% | 30.8% | 79.4% | 22.5%
Cc1ccc(-c2nc3c(N=Nc4ccc(S(N)(=O)=O)cc4)c(N)nn3c(N)c2C#N)cc1 | 28.9% | -16.4% (active) | 44.1% | 78.7% | 52.2% | 63.8% | 37.4% | 23.6% | 39.4% | 99.9%
Cc1c(NC(=O)c2sc3nc4c(cc3c2N)CN(Cc2ccccc2)CC4)cccc1C(F)(F)F | 20.1% | 36.3% | 63.1% | 79.6% | 60% | 77.8% | 51% | 6.31% (active) | 31% | 43.7%
CCCCCCCC(=O)SCC/C=C/[C@@H]1CC(=O)NCc2nc(cs2)C2=N[C@@](C)(CS2)C(=O)N[C@@H](C(C)C)C(=O)N1 | 6.51% (active) | -6.34% (active) | 5.08% (active) | 22.5% | 31% | -4.42% (active) | 0.908% (active) | -7.56% (active) | 11.5% | 84.5%
O=c1c2ccccc2sc2c(N3CCCC3)nc3ccccc3c12 | 81.5% | 92.8% | 93.6% | 112% | 95.2% | 118% | 85.8% | 107% | 89.6% | 102%
COc1ccc(Cn2cc3c(c2-c2cc(OC)c(OC)c(OC)c2)CCc2c(CO)noc2-3)cc1 | 22.2% | 21.7% | 22.4% | 56.6% | 68.9% | 39.9% | 40.8% | 5.3% (active) | 9.56% (active) | 8.59% (active)
CC1=C2C(=C[C@@](C)(CO)[C@@H]2OC(=O)N(C)CCN(C)C(=O)OC(C)(C)C)C(=O)[C@](C)(O)C12CC2 | 50.6% | 48% | 36.6% | 19.2% | 43.8% | 35.3% | 9.25% (active) | 3.63% (active) | 93.9% | 10.7%
C=C1C(=O)O[C@H]2[C@H]1CC/C(COC(=O)c1cc(OC)c(OC)c(OC)c1)=C\CC[C@@]1(C)O[C@@H]21 | -13.2% (active) | -36.2% (active) | -45.7% (active) | -12.4% (active) | 20.1% | 97.6% | -8.27% (active) | -69.8% (active) | 32.9% | 10.9%
COc1ccc(C(=O)NC(=O)Nc2ccc3c(c2)NC(=O)/C3=C\c2[nH]c(C)c(C(=O)O)c2C)cc1 | 34.3% | 83.2% | 39.9% | 121% | 93% | 118% | 75.4% | 52.7% | 46.8% | 99.1%
C=C1C(=O)O[C@H]2[C@H]1CC/C(COC(=O)c1ccccc1)=C\CC[C@@]1(C)O[C@@H]21 | -14.1% (active) | -36.4% (active) | -34.3% (active) | 2.5% (active) | 5.21% (active) | 95.4% | -24.9% (active) | -44.5% (active) | 44% | 36.2%
Cc1c(F)cccc1NC(=O)c1sc2nc3c(cc2c1N)CCCCC3 | 16.8% | 35.3% | 80.3% | 90.1% | 75.6% | 66.2% | 53.7% | 34.6% | 54.3% | 43.9%
C=C1C(=O)O[C@H]2[C@H]1CC/C(COC(=O)c1ccc(Cl)nc1)=C\CC[C@@]1(C)O[C@@H]21 | -13.2% (active) | -30% (active) | -8.23% (active) | 27.2% | 27.9% | 99.3% | 13.1% | -42.1% (active) | 61.2% | 42.1%
CC(C)C(=O)Nc1nc2c(s1)CCCc1ccn(S(=O)(=O)c3ccccc3)c1-2 | 84.3% | 87.5% | 101% | 99.2% | 104% | 87.4% | 107% | 107% | 101% | 94.2%
O=C(/C=C/c1ccccc1)Oc1ccc(/C=C/c2cc(OC(=O)/C=C/c3ccccc3)cc(OC(=O)/C=C/c3ccccc3)c2)cc1 | 92% | 99.8% | 84.7% | 96.6% | 100% | 86.5% | 98.6% | 107% | 95.9% | 103%
O=[N+]([O-])c1ccc(NS(=O)(=O)c2cc(Cl)ccc2Cl)c2ccccc12 | 60.1% | 14.1% | 79.5% | 89.1% | 54% | 59.6% | 82.3% | 33.7% | 54.3% | 59.3%
O=C1c2ccccc2OC=C(c2ccccc2)N1CCCCN1CCCCC1 | 65.2% | 23.6% | 51.7% | 101% | 58.7% | 13.2% | 73.7% | 63.6% | 75.1% | 88.8%
COc1ccc(-c2cc(-c3nnc(SC/C(=N\O)c4ccccc4)n3-c3ccccc3)c3ccccc3n2)cc1 | 86.8% | 97.9% | 98.7% | 119% | 113% | 79.4% | 105% | 107% | 98.4% | 104%
COc1ccc(-c2c(NC(=O)Nc3ccc(Cl)c(C(F)(F)F)c3)cnn2-c2ccc(S(N)(=O)=O)cc2)cc1 | 7.38% (active) | 19.9% | 28.5% | 60.6% | 32.8% | 68.4% | 33.1% | 25.4% | 49.6% | 89.9%
Cc1nc(N)nc(SCc2ccccc2)c1Br | 74.4% | 81.1% | 89.9% | 111% | 86.2% | 84.2% | 82.7% | 107% | 87.6% | 95.9%
O=C(c1ccccc1)[C@H]1[C@@H]2CCCN2[C@]2(C(=O)Nc3ccc(F)cc32)[C@]12C(=O)Nc1ccccc12 | 85.2% | 71.2% | 88.8% | 91.7% | 81.6% | 83.8% | 81.3% | 83.7% | 96.1% | 96.7%
